For eleven compounds, Potency, max response and outcome results are on record in PubChem BioAssay (NCATS).

In one assay the test system is N140. Description: qHTS profiling for inhibitors of Plasmodium falciparum proliferation (AID 504749). Also: potency is read from the fitted curve at half-maximal effect. As to conditions: P. falciparum in erythrocytes, SYBR Green DNA, 72 h; series mostly up to 28.7 µM. A digest of the protocol: (§1)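 Each compound contacts P. falciparum-infected red blood cells for 72 h at 37 C; lysis buffer (Tris, EDTA, saponin, Triton X, SYBR Green I) is added and fluorescence measured next morning; values normalized to controls.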
Background: qHTS replaces the single test concentration by a dilution series.

For another assay, the system named is P93_24. The assay is described as above. As to conditions: P. falciparum in erythrocytes, SYBR Green DNA, 72 h; series mostly up to 28.7 µM. A digest of the protocol:
as §1

Another assay relates to P94_40. Described as above. As to conditions: P. falciparum in erythrocytes, SYBR Green DNA, 72 h; series mostly up to 28.7 µM. A digest of the protocol: as §1
The subject of another assay is PAD. The assay is described as above. Conditions: P. falciparum in erythrocytes, SYBR Green DNA, 72 h; series mostly up to 28.7 µM. A digest of the protocol:
as §1

A further assay has as its system PC15. The assay is described as above. Conditions: P. falciparum in erythrocytes, SYBR Green DNA, 72 h; series mostly up to 28.7 µM. An outline of the steps:
as §1

The subject of another assay is PC26. The assay is described as above. Conditions: P. falciparum in erythrocytes, SYBR Green DNA, 72 h; series mostly up to 28.7 µM. An outline of the steps: as §1
Another assay deals with PC49. Described as above. As to conditions: P. falciparum in erythrocytes, SYBR Green DNA, 72 h; series mostly up to 28.7 µM. An outline of the steps:
as §1

In a further assay the test system is SC27B. The assay is described as above. As to conditions: P. falciparum in erythrocytes, SYBR Green DNA, 72 h; series mostly up to 28.7 µM. A digest of the protocol:
as §1

In another assay the test system is TAB109. Described as above. Conditions: P. falciparum in erythrocytes, SYBR Green DNA, 72 h; series mostly up to 28.7 µM. A digest of the protocol: as §1
For a further assay, the system named is TAB113. The description is as above. As to conditions: P. falciparum in erythrocytes, SYBR Green DNA, 72 h; series mostly up to 28.7 µM. An outline of the steps:
as §1

A further assay relates to TAB165. Described as above. Conditions: P. falciparum in erythrocytes, SYBR Green DNA, 72 h; series mostly up to 28.7 µM. An outline of the steps: as §1
In a further assay the test system is W2. The assay is described as above. Conditions: P. falciparum in erythrocytes, SYBR Green DNA, 72 h; series mostly up to 28.7 µM. An outline of the steps: as §1
For the next assay, the system named is CRL-7250. In words: Cytotoxic Profiling of Annotated Libraries Using Quantitative High-Throughput Screening (AID 1296008). Also: potency is read from the fitted curve at half-maximal effect. As to max response: % is scaled to controls: 0 for no effect and ±100 for the full control effect. Conditions: Five cell lines viability, CellTiter-Glo ATP luminescence, 48-72 h; max response: stronger effect = lower value. A digest of the protocol:
(§2)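 Cells exposed to compounds for 48 or 72 hr at 37 degrees Celsius. Viability read as ATP-coupled luminescence with CellTiter-Glo after 10 min at room temperature.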

Another assay deals with HEK293. The assay is described as above. Conditions: Five cell lines viability, CellTiter-Glo ATP luminescence, 48-72 h; max response: stronger effect = lower value. An outline of the steps: as §2
Assay [1] deals with HaCat. The description is as above. As to conditions: Five cell lines viability, CellTiter-Glo ATP luminescence, 48-72 h; max response: stronger effect = lower value. A digest of the protocol: as §2
(In general: Cellular ATP, detected with luciferase, serves as a proxy for viable cell number.)

In a further assay the test system is KB-3-1. The description is as above. Conditions: Five cell lines viability, CellTiter-Glo ATP luminescence, 48-72 h; max response: stronger effect = lower value. A digest of the protocol:
as §2

For a further assay, the system named is NIH3T3. Described as above. Conditions: Five cell lines viability, CellTiter-Glo ATP luminescence, 48-72 h; max response: stronger effect = lower value. An outline of the steps:
as §2

In assay [2] the test system is HACAT. Description: qHTS assay to identify novel small-molecules to repurpose for Merkel cell carcinoma treatment (AID 1296009). Conditions: MCC and control cell lines, CellTiter-Glo viability, 72 h; at 44.8 µM (top of the series) unless noted. A digest of the protocol:
(§3)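 Dose-response viability screen; 72 hr exposure at 37 degree celsius; CellTiter-Glo added, 10 min room temperature, luminescence read; RLUs scaled between no-cell and DMSO wells.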

A further assay has as its system HEK293T. The assay is described as above. As to conditions: MCC and control cell lines, CellTiter-Glo viability, 72 h; at 44.8 µM (top of the series). A digest of the protocol:
as §3

Several values for one entry are separate records, joined by “and”; a condition that tells them apart may be missing. Identical values can stand only once. Records with an inconclusive call do not appear. Unmarked numbers belong to inactive results. Activity calls are given as the source filed them. Calls follow the shape of the dose curve; as a rule, active = well fitted inhibition curve with a large enough effect; inconclusive = small, poorly fitted or top-dose-only effect; inactive = flat fitted curve, though single readings scatter.
Also: nearly all actives have a fitted effect of over 60% in size.

As for `CC(=O)Nc1cc([As](=O)(O)O)ccc1O`, the Potency entry in the assay with N140, with P93_24, in the assay with P94_40, in the assay with PAD, in the assay on PC15 and with PC26 was “inactive” throughout. The Potency result in the assay on PC49, in the assay on SC27B, with TAB109, in the assay on TAB113, in the assay with TAB165 and in the assay on W2 was “inactive” in each case. The max response is -3.67% in the assay with CRL-7250, 2.5% in the assay with HEK293, -14.2% with HaCat [1] and 5.7% in the assay on KB-3-1. Also, the call in the assay with NIH3T3 was inactive.

For `NCCc1cc(O)c(O)cc1O`, the Potency entry in the assay with N140, in the assay with P93_24, in the assay with P94_40, in the assay on PAD, in the assay on PC15 and with PC26 was “inactive” each time. Moreover, the Potency entry with PC49, in the assay with SC27B, with TAB113, with TAB165 and in the assay on W2 was “inactive” throughout. Moreover, the max response in the assay with CRL-7250 is 3.51%; in the assay with KB-3-1 it was 9.04%. For the same compound, the call with HEK293, with HaCat [1], in the assay on NIH3T3, in the assay with HACAT [2] and in the assay with HEK293T was inactive.

For the compound `O=c1oc2ccccc2c(O)c1C(CC(O)c1ccc(-c2ccc(Br)cc2)cc1)c1ccccc1` (centres undefined), the max response in the assay with CRL-7250 was 0.6%; with HaCat [1], 4.03%; in the assay on KB-3-1, 0.095%; with NIH3T3, 0.0262%. In addition, the compound was classed as inactive in the assay with HEK293 and in the assay on HEK293T.

As for `CCN(CC)CCOC(=O)C(O)(c1ccccc1)c1ccccc1`, the Potency result in the assay on N140, with P93_24, with P94_40, in the assay with PAD, in the assay with PC15 and with PC26 was “inactive” throughout. The Potency result with PC49, with SC27B, in the assay with TAB109, in the assay with TAB113 and with TAB165 was “inactive” each time. The max response with CRL-7250 was -0.239%; in the assay with HEK293 it was 3.4%; in the assay with HaCat [1], -11%; in the assay on KB-3-1 it was -1.34%. For the same compound, the compound was called inactive in the assay on NIH3T3.

Consider `O=C(NC(O)C(Cl)(Cl)Cl)NC(O)C(Cl)(Cl)Cl` (centres undefined), for which the Potency result in the assay with N140, in the assay with P93_24, with P94_40, in the assay on PAD, in the assay on PC15 and in the assay on PC26 was “inactive” each time. The Potency entry with PC49, with SC27B, in the assay with TAB109, in the assay with TAB113, in the assay on TAB165 and in the assay with W2 was “inactive” throughout. The max response is 1.53% in the assay on CRL-7250, 0.365% with HEK293 and 2.53% in the assay on KB-3-1. Further, the call in the assay with HaCat [1], in the assay on NIH3T3 and in the assay on HACAT [2] was inactive.

Consider `CC[N+]1(C)CCCC(OC(=O)C(O)(c2ccccc2)c2ccccc2)C1` (centres undefined), for which the Potency entry in the assay on N140, in the assay on P93_24, in the assay on P94_40, with PAD, with PC15 and with PC26 was “inactive” throughout. The Potency result in the assay with PC49, in the assay with SC27B, in the assay on TAB109, in the assay on TAB113, in the assay on TAB165 and in the assay on W2 was “inactive” each time. The max response in the assay on CRL-7250 was 2.5%; in the assay with HEK293, -9.88%; with HaCat [1] it was 1.89%; with KB-3-1 it was 3.82%. The result in the assay on NIH3T3 was inactive.

With `CC1NCCOC1c1ccccc1` (centres undefined), the Potency entry in the assay on N140, in the assay on P93_24, in the assay on P94_40, in the assay with PAD, with PC15 and with PC26 was “inactive” throughout. Also, the Potency entry in the assay with PC49, with SC27B, in the assay with TAB109, in the assay on TAB113 and with TAB165 was “inactive” each time. The max response with CRL-7250 is 1.98%; in the assay on KB-3-1 it was -11.6%; in the assay on NIH3T3, 1.83%. The result in the assay on HEK293, in the assay with HaCat [1], in the assay with HACAT [2] and with HEK293T was inactive.

As for `Clc1cccc(N2CCNCC2)c1`, the Potency result in the assay on N140, in the assay with P93_24, in the assay with P94_40, in the assay on PAD, with PC15 and in the assay on PC26 was “inactive” each time. Besides, the Potency result with PC49, in the assay on SC27B, in the assay with TAB113 and in the assay on TAB165 was “inactive” in each case. The Potency in the assay with W2 was 7.57 µM (active). The max response is 1.11% in the assay with CRL-7250, 1.3% in the assay with HEK293 and 5.71% in the assay on KB-3-1. The outcome in the assay on HaCat [1], with NIH3T3 and with HACAT [2] was inactive.

On to `CCN(C(C)=O)c1cccc(-c2ccnc3c(C#N)cnn23)c1`, for which the Potency result in the assay on N140, in the assay on P93_24, with P94_40, with PAD, in the assay on PC15 and in the assay with PC26 was “inactive” in each case. In addition, the Potency result with PC49, in the assay on SC27B, with TAB109, in the assay with TAB113, in the assay with TAB165 and with W2 was “inactive” each time. Also, the max response in the assay with CRL-7250 was -2.01%; in the assay on KB-3-1 it was 1.34%. Further, the compound was classed as inactive in the assay on HEK293, with HaCat [1], in the assay on NIH3T3, in the assay on HACAT [2] and in the assay on HEK293T.

In the case of `Clc1ccc(CCC(Cn2ccnc2)Sc2c(Cl)cccc2Cl)cc1` (centres undefined), the max response in the assay on CRL-7250 was -0.661%; in the assay with KB-3-1 it was 1.06%; in the assay with NIH3T3, -8.13% and -9.95%. Further, in the assay with HEK293, the Potency is 26.4 µM (active).

Take `Cc1cccc(C)c1NC1=NCCCS1`: the Potency entry with PC15, in the assay with SC27B and in the assay with TAB113 was “inactive” each time. The Potency in the assay on W2 is 4.26 µM (active). For the same compound, the max response with CRL-7250 is -7.18%; in the assay on HEK293, -6.53%; with HaCat [1] it was -7.27%; with KB-3-1 it was -1.86%; in the assay with NIH3T3, 1%.
